A selection: hits, their analogues and other compounds. The true share with any hit is near 22%.
LmPK inhibitor – blocks Leishmania mexicana pyruvate kinase activity. actives 0.37% (n = 290,000). purified LmPK, Kinase-Glo ATP luminescence, 1 h. Potency, µM (highest dose often 57.5 µM), usual class: inhibitors. AID 1721. Q27686
Target sequence (Q27686 whole entry, looked up): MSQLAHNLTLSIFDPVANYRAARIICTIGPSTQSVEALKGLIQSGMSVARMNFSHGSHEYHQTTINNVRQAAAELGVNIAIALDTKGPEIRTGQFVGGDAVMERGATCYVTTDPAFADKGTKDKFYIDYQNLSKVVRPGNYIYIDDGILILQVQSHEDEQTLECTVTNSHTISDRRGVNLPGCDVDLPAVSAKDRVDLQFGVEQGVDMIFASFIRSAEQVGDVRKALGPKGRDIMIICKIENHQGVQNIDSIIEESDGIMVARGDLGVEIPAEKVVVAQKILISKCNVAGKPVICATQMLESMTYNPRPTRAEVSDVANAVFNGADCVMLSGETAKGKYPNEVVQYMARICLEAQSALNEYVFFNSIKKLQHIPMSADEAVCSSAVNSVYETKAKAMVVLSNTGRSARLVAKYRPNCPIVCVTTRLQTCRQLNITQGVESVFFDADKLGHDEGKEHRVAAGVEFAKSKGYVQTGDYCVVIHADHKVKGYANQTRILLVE
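Kinase-Glo luminescence read after 1 h RT reaction of 0.1 nM LmPK with 0.5 mM PEP and 0.1 mM ADP. Activity scaled between uninhibited and enzyme-free controls.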
Cycloheximide cs – counter-screen hit for Shiga toxin inhibitors, cycloheximide | cell reporter, cycloheximide protein synthesis inhibition counterscreen | max response, % | AID 2314 | actives 12% (n = 300,000); in the data active = max response mostly above about 13%, no sharp cut-off; inactive = mostly below about 14%; also: read at 38.3 µM for the half of the compounds with a filed dose
Pf growth 48h – inhibits P. falciparum growth in the first generation, 48 h. P. falciparum luciferase growth in erythrocytes, 48 h. Potency, µM (titrated, usually from 28.7 µM), actives largely listed as inhibitors. actives 5.9% (n = 310,000)
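Compounds are pin-transferred into medium, infected erythrocytes (2% hematocrit, 0.1% parasitemia final) are added, and plates sit one parasite generation at 37 C in 5% CO2. Detection reagent is then added and luminescence measured.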
Shiga inhibitor – blocks Shiga toxin action in Vero cells. Vero cells, Shiga toxin protein synthesis inhibition reporter. inhibition, % at 38.7 µM. actives 9.2% (n = 290,000). AID 2315; in the data active = inhibition mostly above about 28%, no sharp cut-off; inactive = mostly below about 43%
Pf growth 96h – P. falciparum growth inhibition at 96 hours | actives 6.9% (n = 320,000) | P. falciparum luciferase reporter growth, 96 h | AID 504834 | Potency, µM (top dose mostly 28.7 µM), hits mostly inhibitors
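Erythrocytes infected with luciferase-expressing P. falciparum were dispensed at 2% hematocrit and 0.05% parasitemia (final), then incubated with compounds 96 hours at 37 C in 5% CO2. Luminescence after detection reagent addition reported growth.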
Numbers stand for hits; [ ] = another dose, or the depositor's remark. Unless noted, calls follow the shape of the dose curve; as a rule, active = well fitted inhibition curve with a large enough effect; inconclusive = small, poorly fitted or top-dose-only effect, or another doubt; inactive = no such curve, though single readings can be large or run the other way.

Results for Cc1cc(C=C2C(=O)N(C)C(=O)N(C)C2=O)c(C)n1-c1ccccc1 ?
LmPK inhibitor: inactive; Cycloheximide cs: 25; Pf growth 48h: inactive; Shiga inhibitor: 53; Pf growth 96h: inconclusive

How did CC1=C(C)CC(C(=O)NNC(=O)c2cccc(Cl)c2)C(C(=O)O)C1 (configuration not stated) do in these assays?
LmPK inhibitor: inactive; Cycloheximide cs: 37; Pf growth 48h: inactive; Shiga inhibitor: 50; Pf growth 96h: inactive

How did N#C/C(=C\c1ccc(O)cc1)c1nc2ccccc2o1 do in these assays?
LmPK inhibitor: inactive; Cycloheximide cs: 37; Pf growth 48h: inactive; Shiga inhibitor: 117; Pf growth 96h: inactive

Results for O=C(O)CCCn1cc(NC(=O)COc2cc(F)ccc2[N+](=O)[O-])cn1 ?
LmPK inhibitor: inactive; Cycloheximide cs: inactive; Pf growth 48h: inconclusive; Shiga inhibitor: inactive; Pf growth 96h: inconclusive

Results for COc1cccc(NC(=O)Nc2ccc3nsnc3c2)c1 ?
LmPK inhibitor: inactive; Cycloheximide cs: 30.5; Pf growth 48h: inactive; Shiga inhibitor: 96.9; Pf growth 96h: inactive

Results for COc1ccc(CNC(=O)COc2ccc(OC)cc2)cc1 ?
LmPK inhibitor: inactive; Cycloheximide cs: inactive; Shiga inhibitor: inactive; Pf growth 96h: inconclusive

How did Cc1ccc(NC(=O)Cn2nnc(C(=O)NCc3ccc(Cl)cc3)c2N)cc1F do in these assays?
LmPK inhibitor: inactive; Cycloheximide cs: inactive; Pf growth 48h: inactive; Shiga inhibitor: inactive; Pf growth 96h: inactive

What do the screens show for `COc1ccc(-n2nc3cc(C)c(NC(=S)NC(=O)c4ccccc4C)cc3n2)cc1`?
LmPK inhibitor: inactive; Cycloheximide cs: 30; Pf growth 48h: inactive; Shiga inhibitor: 112; Pf growth 96h: inactive

How did COc1ccc2[nH]c3c(=O)n(CCN4CCOCC4)cnc3c2c1 do in these assays?
LmPK inhibitor: inactive; Cycloheximide cs: inactive; Pf growth 48h: inactive; Shiga inhibitor: inactive; Pf growth 96h: inactive

What do the screens show for `Cc1ccc(-c2c(C)sc3nc(CN4CCN(CC(=O)NC5CC5)CC4)[nH]c(=O)c23)cc1`?
Pf growth 48h: 10µM; Pf growth 96h: inconclusive

What do the screens show for `O=C(Nc1ccccc1)Nc1csc2ccccc12`?
LmPK inhibitor: inactive; Cycloheximide cs: 51; Pf growth 48h: inconclusive; Shiga inhibitor: 148; Pf growth 96h: inconclusive

How did COc1ccc(C2=NN(CC(=O)NCC(OC)OC)C(=O)CC2)cc1 do in these assays?
LmPK inhibitor: inactive; Cycloheximide cs: inactive; Pf growth 48h: inactive; Shiga inhibitor: inactive; Pf growth 96h: inactive

How did COc1ccc(C(=O)NCc2ccccc2CN2CCCC2)cc1S(=O)(=O)N1CCOCC1 do in these assays?
Pf growth 48h: inactive; Pf growth 96h: inconclusive

Results for COc1ccc(-c2cc3nc(C)cc(C)n3n2)cc1 ?
LmPK inhibitor: inactive; Cycloheximide cs: 35; Shiga inhibitor: 48; Pf growth 96h: inactive

How did COc1ccc(Cn2nnnc2C(c2ccc(N(C)C)cc2)N2CCC(C(N)=O)CC2)cc1 (configuration not stated) do in these assays?
LmPK inhibitor: inactive; Cycloheximide cs: inactive; Pf growth 48h: inactive; Shiga inhibitor: inactive; Pf growth 96h: inactive

Results for Cc1ccc(N/C=C(/C#N)c2ccsc2)cc1C ?
LmPK inhibitor: inactive; Cycloheximide cs: 42.2; Pf growth 48h: inactive; Shiga inhibitor: 86.5; Pf growth 96h: inactive

Results for Cc1ccc(NC(=O)CCCNC(=O)c2ccc(Cl)cc2)c(O)c1 ?
LmPK inhibitor: inactive; Cycloheximide cs: 69; Pf growth 48h: inactive; Shiga inhibitor: 91; Pf growth 96h: inactive

What do the screens show for `Cc1cc(OCC(=O)OCC(=O)N2CCc3ccccc3C2)ccc1Cl`?
Pf growth 48h: inactive; Pf growth 96h: inactive

Results for O=[N+]([O-])c1ccc(Cl)c(/C=N/N2CCN(c3ccccc3)CC2)c1 ?
LmPK inhibitor: inactive; Cycloheximide cs: inactive; Pf growth 48h: inactive; Shiga inhibitor: inactive; Pf growth 96h: inactive

How did C/C(=N\N=C(/N)c1nonc1N)c1ccc2c(c1)OCO2 do in these assays?
LmPK inhibitor: inactive; Cycloheximide cs: 81; Pf growth 48h: inactive; Shiga inhibitor: 55; Pf growth 96h: inactive

How did COc1ccc(-n2c(C)cc(/C=C3\SC(=S)N(Cc4ccco4)C3=O)c2C)cc1 do in these assays?
LmPK inhibitor: inactive; Cycloheximide cs: inactive; Pf growth 48h: inconclusive; Shiga inhibitor: inactive; Pf growth 96h: inactive

Results for CCN(CCO)Cc1csc2ccc(C(C)(C)C)cc12 ?
LmPK inhibitor: inactive; Cycloheximide cs: inactive; Pf growth 48h: inconclusive; Shiga inhibitor: inactive; Pf growth 96h: inconclusive

What do the screens show for `COC(=O)c1ccccc1SC1CC(=O)N(c2ccccc2)C1=O` (configuration not stated)?
LmPK inhibitor: inactive; Cycloheximide cs: 28; Pf growth 48h: inactive; Shiga inhibitor: 57; Pf growth 96h: 12µM

What do the screens show for `O=C(COC(=O)c1ccc2c(c1)OCCO2)Nc1ccc(F)cc1`?
Pf growth 48h: inactive; Pf growth 96h: inactive

What do the screens show for `O=C(Nc1ccc2ccccc2c1)c1ccc(NS(=O)(=O)c2ccc(Br)s2)cc1`?
LmPK inhibitor: inactive; Cycloheximide cs: 35.7; Pf growth 48h: inactive; Shiga inhibitor: 46.3; Pf growth 96h: inactive

Results for CC1(C(=O)OCC(=O)Nc2nc(-c3ccc(F)c(F)c3)cs2)CC1(Cl)Cl (configuration not stated) ?
LmPK inhibitor: inactive; Cycloheximide cs: inactive; Pf growth 48h: inactive; Shiga inhibitor: 54; Pf growth 96h: inactive

How did Cn1c(-c2ccccc2[N+](=O)[O-])[n+](C)c2ccccc21 do in these assays?
LmPK inhibitor: inactive; Cycloheximide cs: inactive; Pf growth 48h: 10µM; Shiga inhibitor: inactive; Pf growth 96h: 4.1µM

Results for COc1ccc(/C(C)=N/NC(=O)CNC(=O)C(c2ccccc2)c2ccccc2)c(OC)c1 ?
LmPK inhibitor: inactive; Cycloheximide cs: inactive; Pf growth 48h: inactive; Shiga inhibitor: inactive; Pf growth 96h: inactive

What do the screens show for `Cc1ccc(OC(=O)c2ccc(C)c(C)c2)cn1`?
LmPK inhibitor: inactive; Cycloheximide cs: 34; Pf growth 48h: inactive; Shiga inhibitor: 52; Pf growth 96h: inconclusive

What do the screens show for `CC(C)n1cnnc1SCC(=O)NNC(=O)COc1ccc(Cl)cc1`?
Pf growth 48h: inactive; Pf growth 96h: inactive

Results for COc1ccc(/C=C/C(=O)OCC(=O)NC2CCCCC2C)c(OC)c1 (configuration not stated) ?
Pf growth 48h: inactive; Pf growth 96h: inactive

What do the screens show for `Cc1c(NC(=O)CN2C(=O)NC(C)(c3ccccc3)C2=O)c(=O)n(-c2ccccc2)n1C` (configuration not stated)?
LmPK inhibitor: inactive; Cycloheximide cs: inactive; Pf growth 48h: inactive; Shiga inhibitor: inactive; Pf growth 96h: inactive

What do the screens show for `NC(=O)c1cn(C2OC(CO)C(O)C2O)c2ncnc(N)c12` (configuration not stated)?
LmPK inhibitor: inactive; Cycloheximide cs: inactive; Pf growth 48h: 0.1µM; Shiga inhibitor: inactive; Pf growth 96h: 0.12µM
